Results as given in ChEMBL document CHEMBL3988442, “University of Dundee, Small-Polar-MMV Screening Library” (2021).
About 1,200 (3.2%) of roughly 38,000 compounds showed an effect of 50% or more. The median lay at about -58%. Only a selection was taken, and strong results are over-represented in it overall.

test system: Plasmodium falciparum; test: Calibr Malaria Delayed Death Assay SOP; format: functional, organism-based; design: scale not given: in the data most compounds retested in dose-response had high values; settings: concentration 4.99e-06 (unit not given; other assays of the set use mol/L)

Compound | Percent Effect
Nc1nc2c(c(NCc3cnc4c(c3)CCC4)n1)CCNC2 | -34.51%
Cc1cc2nc(-c3ccccc3)cc(NCC3CCCOC3)n2n1 (stereo unspecified) | 20.07%
O=C(NC1CCN(CC2CC2)C1)N1CCC(OC2CCCCC2)CC1 (stereo unspecified) | 53.27%
O=C(NCC1(O)CCC1)c1cccc(-n2cccn2)c1 | -36.51%
CCC(C)N(Cc1ccncc1)Cc1ccc(-n2cccn2)cc1 (stereo unspecified) | -4.562%
Cc1cc(C(=O)N2CC(O)CO2)c2cccc(C)c2n1 (stereo unspecified) | -103.4%
CCOc1ccc(Br)cc1-c1cc(N)[nH]n1.Cl | -27.86%
Cc1ccoc1C(=O)N1CCCC(CNS(C)(=O)=O)C1 (stereo unspecified) | -23.43%
Cc1ccc(CNCCC(O)(c2nccn2C)C(F)(F)F)o1 (stereo unspecified) | 72.37%
CC(C)(C)c1ncc(CNc2ccccc2SCCC(N)=O)s1 | -73.84%
O=C(NC1CCNC1)C1(N2CCCCC2)Cc2ccccc2C1 (stereo unspecified) | 33.42%
Cc1nn(CC(C)C)c(N(C)C)c1CNCc1ccc(CO)c(F)c1 | -6.96%
CC(C)n1ncc2c1NC(=O)CC21C(=O)Nc2c(Cl)ccc(Cl)c21 (stereo unspecified) | 83.19%
CCCS(=O)(=O)N1CC[C@@H]2[C@@H]1CC(=O)N2Cc1csc(C)n1 | -243.1%
CC(=O)N1CCC(=O)N(C2CCCC2)Cc2ccccc21 | -73.21%
O=C(CCO)N1CC[C@@H]2CN(C(=O)c3ccco3)CCO[C@@H]2C1 | -32.06%
CC1CCCCN1CCNC(=O)c1ccn(-c2ccc(F)cc2)n1 (stereo unspecified) | 33.02%
COC(=O)c1cccc(C(=O)N(C)Cc2cccc(F)c2)c1 | -135.6%
CN(C)CCN1C[C@@H]2CN(S(=O)(=O)c3ccccc3)C[C@@H]2C1=O.O=C(O)C(F)(F)F | -103%
Cc1cccc(CN2CC[C@@H]3[C@@H](CO[C@H]3CNc3ncccn3)C2)n1.O=C(O)C(F)(F)F.O=C(O)C(F)(F)F.O=C(O)C(F)(F)F | -54.04%
COc1c(CNCCc2c[nH]c3cc(F)ccc23)c(C(C)C)nn1C | 59.46%
O=C(O)C(F)(F)F.O=C(O)C(F)(F)F.c1ccc(CN2CCC3(CC2)CN(c2ccccn2)CCO3)nc1 | -71.36%
O=C1CC2(CCN(CC3CC3)CC2)CN1Cc1cc(F)cc(F)c1 | 9.433%
O=C(c1cccnc1)N1CC(S(=O)(=O)c2ccc(Cl)cc2)C1 | -41.36%

Compound | Percent Effect
CC(C)(C(=O)NCCCC(N)=O)c1cccc(Br)c1 | -41.82%
Cc1cccc(C)c1OC1CN(C(=O)C2CC(=O)N(C(C)(C)C)C2)C1 (stereo unspecified) | -9.651%
Cc1nccn1C1CCCN(C(=O)c2cccc3c2OCO3)C1 (stereo unspecified) | -58.82%
Clc1ccccc1-c1cc(CNc2ncnc3c2CCNCC3)no1 | 79.72%
CN(C)c1ncc(CNC(=O)Nc2ccccc2F)n1C | -31.3%
COc1ccccc1N1CCC(CNCc2cccc(O)c2)C1 (stereo unspecified) | 55.7%
Cc1ccc(C)c(Oc2ccc(CNC(=O)C3CCC(=O)N3)cn2)c1 (stereo unspecified) | -45.06%
COc1cc(I)c(Cl)cc1C(=O)N(C)CC(=O)NC(C)(C)C | -34.35%
O=C(C1CCOC1)N1CCN(Cc2cccnc2)c2ncccc2C1 (stereo unspecified) | -57.83%
CCNC(=O)C1CCN(c2cc(-c3ccccc3)nc3ccnn23)C1 (stereo unspecified) | -30.81%
CCc1nc(CN(C)CC(=O)OC(C)(C)C)cs1 | -47.19%
Cc1ccc(C(=O)N2CC(Oc3ccccc3C)C2)s1 | -70.19%
Cc1cccc(CN2CCC(c3nnsc3S(C)(=O)=O)CC2)c1 | -50.13%
O=C(O)C(F)(F)F.O=C(c1cnccn1)N1C[C@@H](OCc2ccncc2)[C@@H]2OCCC[C@@H]21 | -88.13%
COc1ccc(CN(C)CCS(=O)(=O)c2ccc(Cl)cc2)cc1OC | -60.68%
COCCN(C)C[C@@H]1CN(C(=O)c2ccc(O)c(C)c2)C[C@@H]1CO | -85.42%
Cc1ccc2nc(CN3CCN(C4CCCC4)C(=O)C3)cc(O)c2c1 | -147.5%
O=C(C1CCC1)N1CCCC(c2cccc(-n3ccnc3)n2)C1 (stereo unspecified) | -55.02%
COc1ccc2c(c1)C(NCCc1c(C)noc1C)CCCO2 (stereo unspecified) | 29.88%
O=C1CN(C(=O)c2ccc(Cl)cc2)CC(O)CN1Cc1cccs1 (stereo unspecified) | -105.2%
Cc1nc(NC(=O)NCCCN2CCC(C(N)=O)CC2)sc1C | -93.87%
CC1=C(CCN2C[C@H](O)[C@@H](N3CCOCC3)C2)C(C)(C)CCC1 | 77.23%
CCN1C[C@H]2C[C@H](C(=O)Nc3ccccc3)[C@@H](C1)O2.O=C(O)C(F)(F)F | -59.56%
Cc1ncsc1CNCC(C)c1nc2ccccc2o1 (stereo unspecified) | -88.91%

Compound | Percent Effect
CC(C)CNC(=O)CNc1c(NCc2ccncc2)c(=O)c1=O | -63.87%
O=C(NCCNC(=O)c1ccc(Br)cc1)c1ccc(O)cc1 | 27.41%
CN(C)CCN(Cc1ccc(Cl)cc1)C(=O)c1ccn(C)c(=O)c1 | -75.96%
COc1cccc(CN2CC(O)CN(C(=O)C(C)(C)C)CC2=O)c1OC (stereo unspecified) | -124%
Cc1nc(C(C)C)sc1C(=O)NCCSc1nccn1C | -107.8%
Cc1cc2cccc(NC(=O)N3CCC(N(C)C)C3)c2o1 (stereo unspecified) | -83.5%
O=C(C1CC1)N1CCCN(c2ncnc3c2CCNCC3)CC1 | -49.17%
CN1CCN([C@@H]2CCN(Cc3cccc(-n4cccn4)c3)C[C@H]2O)CC1 | -47.29%
O=C(NCc1ncc[nH]1)c1c(F)cccc1I | -135.9%
CC(C)CNC(=O)CN(Cc1ccc(F)cc1)S(C)(=O)=O | -57.65%
C=Cn1ncc(CN2C[C@@H]3C[C@@H](O)CN3C[C@H]2Cc2ccccc2)c1C | 32.93%
CN(Cc1ncc(C(C)(C)C)o1)C1CCCN(c2cccnn2)C1 (stereo unspecified) | -55.67%
CSc1ccccc1C(=O)N1C[C@@H](N(C)C)[C@H](c2ccc(C)cc2)C1 | -25.73%
CC(C)NC(=O)c1cc2c(s1)CCN2c1ncccn1 | -26.36%
CCC(C)[C@H](N)c1nnc(SCC(=O)Nc2ccc(C)cc2C)o1.Cl (stereo partly specified) | -23.34%
CC(C)Oc1cccc(CN2CCC(C(C)N3CCOCC3)CC2)c1 (stereo unspecified) | 55.35%
c1cnn(CC2CN(Cc3nnc(C4CC4)o3)CCO2)c1 (stereo unspecified) | -40.41%
CSCC(=O)N1CCOC(c2nc(C(C)C)n[nH]2)C1 (stereo unspecified) | -97.79%
O=C(CSc1ccc2c(c1)OCCO2)NS(=O)(=O)c1ccccc1Br | -14.98%
O=C(O)C(F)(F)F.O=C(c1ccccc1F)N1CCC2(CC1)CC(N1CCCC1)CO2 (stereo unspecified) | -57.39%
Cc1cc(N2CCC(N(C)C(=O)c3cccs3)CC2)nc(C)n1 | -45.9%
c1csc(COC[C@H]2CCC[C@]23CN(Cc2ccoc2)CCO3)n1 | 34.38%
CNC(=O)[C@@H]1C[C@@H]2CCN(Cc3ccoc3)C[C@H]2O1 | -25.74%
O=C(O)C(F)(F)F.O=C(O)C(F)(F)F.c1csc(CN2CC3(CCN(Cc4ccsc4)C3)C2)n1 | -42.12%

Compound | Percent Effect
Cc1cc(C)n(-c2cccc(C(=O)Nc3n[nH]c(C4CCCO4)n3)c2)n1 (stereo unspecified) | -55.68%
COc1cccc(C(=O)N2CCCC2c2ncc3c(n2)CCN(C)C3)c1 (stereo unspecified) | -46.26%
Cc1ccc(CN2C[C@@H]3CCCO[C@@H]3[C@H](N(C)Cc3ccco3)C2)s1.O=C(O)C(F)(F)F.O=C(O)C(F)(F)F | 73.4%
Cc1ccoc1C(=O)N1CCO[C@H]2[C@H](OCc3ccncc3)CC[C@@H]21 | -118.2%
CCOCC1CCN(C(=O)Nc2ccc3c(c2)CCCN3C)C1 (stereo unspecified) | 57.13%
Cc1[nH]ncc1C(=O)NCC(CO)Cc1ccc(Cl)cc1 (stereo unspecified) | -37.01%
Clc1cccc(N2CCC(NCc3ncc[nH]3)C2)c1 (stereo unspecified) | 65.12%
COC(=O)CCC(=O)NCc1cccnc1N1CCc2ccccc2C1 | 58.06%
CO[C@H]1CC[C@H]2[C@H]1OCCN2Cc1ccc(F)cc1.O=C(O)C(F)(F)F | -88.16%
Fc1ccc(C2CN(CCc3ccncc3)CCO2)cc1 (stereo unspecified) | -59.94%
CO[C@@H]1CCN(c2nnc(C)s2)C[C@@H]1Cc1ccccc1.O=C(O)C(F)(F)F | -42.62%
Cn1cc(CN2CCn3cc(Cn4cccn4)nc3C2)cn1.O=C(O)C(F)(F)F | -116.7%
CC1CCN(CCCNC(=O)c2ccc(N(C)S(C)(=O)=O)cc2Cl)CC1 | -35.22%
Cc1cc(C)cc(CN2CCN(Cc3cc(C#N)n(C)c3)CC2=O)c1 | 14.32%
CC(C)[C@@H]1CN(C(=O)NCc2ccco2)C[C@H]1N(C)C | -12.41%
CCc1nc2c(c(C)c(C)n2Cc2cccnc2)c(N)c1C | 18.39%
COc1ccc(N2CCC(N3CCOC(C(F)(F)F)C3)CC2)cc1 (stereo unspecified) | -105.9%
CN(C)C1CCCN(C(=O)NCCc2cc(F)ccc2F)C1 (stereo unspecified) | -83%
CN1[C@H](Cn2cncn2)C[C@@H]2CN(Cc3ccsc3)CC[C@@H]21.O=C(O)C(F)(F)F.O=C(O)C(F)(F)F | 35.13%
Fc1ccc(OCCCNC2=NCCN2)cc1.I | 3.475%
COc1ncccc1CNCc1c(C(C)C)nn(C)c1OC | -36.33%
CCCC(C)NCc1cccnc1N1CCN(c2ccccn2)CC1 (stereo unspecified) | 51.12%
Cc1ccsc1CN(c1nc(CCN)nc2ccccc12)C1CC1 | 51.16%
CN(C)c1nc(N2CCCC2)nc2c1CCN(Cc1nccn1C)CC2.O=C(O)C(F)(F)F | 3.003%
